This is part of a sample that, as a whole, favours compounds with a hit. Of some 79,000 tested, about 15% had one in any assay. Values without a mark were called inactive. The source made the active and inactive calls. No stated cut-off is given here; in the data, active means growth inhibition above about 70%; inactive means the rest.
Experiments:
[1] = NCI Yeast Anticancer Drug Screen. Data for the wt2 strain (AID 169);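 further: 0% = growth of vehicle-treated yeast cultures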; settings: S. cerevisiae wt2 strain growth inhibition, hits give high values
Method in brief: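 Values express reduction in yeast growth under compound treatment, referenced to vehicle-treated cells.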

[2] = NCI Yeast Anticancer Drug Screen. Data for the mlh1 strain (AID 171);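 further: 0% = growth of vehicle-treated control cultures of the same strain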; settings: S. cerevisiae mlh1 strain growth inhibition, hits give high values
Method in brief: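 Steps: expose the defined-mutant yeast strain to compound; expose a parallel culture to vehicle; measure growth; express compound effect as inhibition relative to the vehicle culture.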

[3] = NCI Yeast Anticancer Drug Screen. Data for the sgs1 strain (AID 173);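 further: 0% = growth of vehicle-only control cultures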; settings: S. cerevisiae sgs1 mutant, hits give high values
Method in brief: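 Treat defined-mutant yeast with compound; measure growth; calculate inhibition relative to vehicle-treated cells.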

[4] = NCI Yeast Anticancer Drug Screen. Data for the mlh1 rad18 strain (AID 175); settings: S. cerevisiae mlh1 rad18 strain growth inhibition, hits give high values
Method in brief: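 Test agents were incubated with a yeast strain of defined genotype (DNA damage repair defect). Inhibition of growth was derived by comparison with vehicle-exposed cultures.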

[5] = NCI Yeast Anticancer Drug Screen. Data for the rad18 strain (AID 177); settings: S. cerevisiae rad18 mutant growth inhibition, hits give high values
Method in brief: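 A genetically defined yeast mutant impaired in DNA damage repair was treated with test compounds, then its growth was measured against cultures receiving vehicle alone.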

[6] = NCI Yeast Anticancer Drug Screen. Data for the rad52 strain (AID 147);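 further: 0% = growth of vehicle-treated control cultures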; settings: S. cerevisiae rad52 mutant growth inhibition, hits give high values
Method in brief: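 Screen used a yeast mutant impaired in DNA repair. After compound exposure, growth was measured. Values reflect inhibition compared with vehicle-treated cells.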

[7] = NCI Yeast Anticancer Drug Screen. Data for the wt1 strain (AID 149);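 further: 0% = growth of vehicle-treated wt1 cultures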; settings: S. cerevisiae wt1 strain (SPY 50644) growth inhibition, hits give high values
Method in brief: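 Readout: yeast growth inhibition, normalised to vehicle controls, in the wt1 strain exposed to test compounds.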

[8] = NCI Yeast Anticancer Drug Screen. Data for the rad50EPP+ strain (AID 151);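 further: 0% = growth of vehicle-treated control cultures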; settings: S. cerevisiae rad50 mutant strain, hits give high values
Method in brief: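 Exposing the rad50EPP+ strain to each compound, growth was compared with vehicle-only cultures to give inhibition.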

[9] = NCI Yeast Anticancer Drug Screen. Data for the mgt1 strain (AID 153); settings: S. cerevisiae mgt1 mutant growth inhibition, hits give high values
Method in brief: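 Genetically defined yeast (mgt1) treated with compound; inhibition of growth expressed against vehicle-treated controls.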

[10] = NCI Yeast Anticancer Drug Screen. Data for the rad50 strain (AID 155);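 further: 0% = growth of vehicle-only cultures of the same strain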; settings: S. cerevisiae rad50 strain growth inhibition, hits give high values
Method in brief: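 Compounds were tested on a yeast strain with an engineered DNA damage repair alteration; the reported value is growth inhibition normalised to vehicle treatment.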

[11] = NCI Yeast Anticancer Drug Screen. Data for the mec2-1 strain (AID 157); settings: S. cerevisiae mec2-1 strain, hits give high values
Method in brief: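 Readout is yeast growth inhibition, normalised to vehicle-treated controls, in the mec2-1 strain exposed to compound.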

[12] = NCI Yeast Anticancer Drug Screen. Data for the rad14 strain (AID 159);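 further: 0% = growth of vehicle-treated control cultures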; settings: S. cerevisiae rad14 strain growth inhibition, hits give high values
Method in brief: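 Compound-treated yeast with a defined DNA-repair lesion; growth inhibition normalised to vehicle-treated cultures.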

[13] = NCI Yeast Anticancer Drug Screen. Data for the sgs1 mgt1 strain (AID 161);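 further: 0% = growth of cultures given vehicle only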; settings: S. cerevisiae sgs1 mgt1 strain, hits give high values
Method in brief: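 Growth of a repair-deficient yeast mutant was monitored after compound treatment and expressed as inhibition relative to vehicle-treated cultures.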

[14] = NCI Yeast Anticancer Drug Screen. Data for the CLN2oe strain (AID 163);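 further: 0% = growth of vehicle-only control cultures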; settings: S. cerevisiae CLN2oe strain, hits give high values
Method in brief: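 Values reflect how much compound exposure reduced yeast growth, referenced to vehicle-exposed cells. Assay organism is a strain with a defined genetic change affecting cell-cycle control.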

[15] = NCI Yeast Anticancer Drug Screen. Data for the cln2 rad14 strain (AID 165);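 further: 0% = growth equal to vehicle treated cultures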; settings: S. cerevisiae cln2 rad14 strain, hits give high values
Method in brief: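 Relative to vehicle controls, growth inhibition of compound-treated cln2 rad14 yeast was recorded.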

[16] = NCI Yeast Anticancer Drug Screen. Data for the bub3 strain (AID 167); settings: S. cerevisiae bub3 mutant strain, hits give high values
Method in brief: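 Growth of a checkpoint-deficient yeast mutant is measured after compound exposure. Values represent inhibition relative to vehicle.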

[17] = at 5.0 µM (retest, dose inferred, filed as 0.5)
[18] = at 50.0 µM (retest, dose inferred, filed as 5.0)

O=c1[nH]c2c([N+](=O)[O-])cccc2c2ccccc12
growth inhibition ([1]; at 1.2 µM): -2%
growth inhibition ([1]; at 3.7 µM): 6%
growth inhibition ([1]; at 11.0 µM): -1%
growth inhibition ([1]; at 33.0 µM): 12%
growth inhibition ([1]; at 100.0 µM): 84% (active)
growth inhibition ([2]; at 1.2 µM): -2%
growth inhibition ([2]; at 3.7 µM): -2%
growth inhibition ([2]; at 11.0 µM): 0%
growth inhibition ([2]; at 33.0 µM): 18%
growth inhibition ([2]; at 100.0 µM): 88% (active)
growth inhibition ([3]; at 1.2 µM): -2%
growth inhibition ([3]; at 3.7 µM): 0%
growth inhibition ([3]; at 11.0 µM): 7%
growth inhibition ([3]; at 33.0 µM): 40%
growth inhibition ([3]; at 100.0 µM): 90% (active)
growth inhibition [4, 17]: 4%
growth inhibition [4, 18]: 41%
growth inhibition ([4]; at 50.0 µM): 96.2% (active)
growth inhibition ([5]; at 1.2 µM): 3%
growth inhibition ([5]; at 3.7 µM): 9%
growth inhibition ([5]; at 11.0 µM): 26%
growth inhibition ([5]; at 33.0 µM): 73% (active)
growth inhibition ([5]; at 100.0 µM): 96% (active)

O=C(CCSC1=NCCCN1)c1ccc(F)cc1
growth inhibition ([6]; at 1.2 µM): -38%
growth inhibition ([6]; at 3.7 µM): -55%
growth inhibition ([6]; at 11.0 µM): -53%
growth inhibition ([6]; at 33.0 µM): 58%
growth inhibition ([6]; at 100.0 µM): 99% (active)
growth inhibition ([7]; at 1.2 µM): -43%
growth inhibition ([7]; at 3.7 µM): -61%
growth inhibition ([7]; at 11.0 µM): -101%
growth inhibition ([7]; at 33.0 µM): 15%
growth inhibition ([7]; at 100.0 µM): 98% (active)
growth inhibition ([8]; at 1.2 µM): -75%
growth inhibition ([8]; at 3.7 µM): -100%
growth inhibition ([8]; at 11.0 µM): -54%
growth inhibition ([8]; at 33.0 µM): 37%
growth inhibition ([8]; at 100.0 µM): 98% (active)
growth inhibition ([9]; at 1.2 µM): -59%
growth inhibition ([9]; at 3.7 µM): -59%
growth inhibition ([9]; at 11.0 µM): -52%
growth inhibition ([9]; at 33.0 µM): -3%
growth inhibition ([9]; at 100.0 µM): 99% (active)
growth inhibition ([10]; at 1.2 µM): -21%
growth inhibition ([10]; at 3.7 µM): -40%
growth inhibition [10, 17]: 24%
growth inhibition ([10]; at 11.0 µM): -34%
growth inhibition ([10]; at 33.0 µM): -34%
growth inhibition [10, 18]: 69%
growth inhibition ([10]; at 50.0 µM): 4.9%
growth inhibition ([10]; at 100.0 µM): 96% (active)
growth inhibition ([11]; at 1.2 µM): -15%
growth inhibition ([11]; at 3.7 µM): 3%
growth inhibition [11, 17]: 17%
growth inhibition ([11]; at 11.0 µM): -52%
growth inhibition ([11]; at 33.0 µM): 55%
growth inhibition [11, 18]: 75% (active)
growth inhibition ([11]; at 50.0 µM): 94.3% (active)
growth inhibition ([11]; at 100.0 µM): 100% (active)
growth inhibition ([12]; at 1.2 µM): -19%
growth inhibition ([12]; at 3.7 µM): -50%
growth inhibition ([12]; at 11.0 µM): -54%
growth inhibition ([12]; at 33.0 µM): 23%
growth inhibition ([12]; at 100.0 µM): 99% (active)
growth inhibition [13, 17]: 6%
growth inhibition [13, 18]: 93% (active)
growth inhibition ([13]; at 50.0 µM): 91% (active)
growth inhibition ([14]; at 1.2 µM): -6%
growth inhibition ([14]; at 3.7 µM): -7%
growth inhibition ([14]; at 11.0 µM): -24%
growth inhibition ([14]; at 33.0 µM): 14%
growth inhibition ([14]; at 100.0 µM): 98% (active)
growth inhibition [15, 17]: -3%
growth inhibition [15, 18]: 13%
growth inhibition ([15]; at 50.0 µM): 25.6%
growth inhibition ([16]; at 1.2 µM): -22%
growth inhibition ([16]; at 3.7 µM): -17%
growth inhibition [16, 17]: 12%
growth inhibition ([16]; at 11.0 µM): -23%
growth inhibition ([16]; at 33.0 µM): -26%
growth inhibition [16, 18]: 79% (active)
growth inhibition ([16]; at 50.0 µM): 91.2% (active)
growth inhibition ([16]; at 100.0 µM): 68%
growth inhibition ([1]; at 1.2 µM): -12%
growth inhibition ([1]; at 3.7 µM): -13%
growth inhibition ([1]; at 11.0 µM): -5%
growth inhibition ([1]; at 33.0 µM): 34%
growth inhibition ([1]; at 100.0 µM): 99% (active)
growth inhibition ([2]; at 1.2 µM): -32%
growth inhibition ([2]; at 3.7 µM): -73%
growth inhibition ([2]; at 11.0 µM): -23%
growth inhibition ([2]; at 33.0 µM): -13%
growth inhibition ([2]; at 100.0 µM): 98% (active)
growth inhibition ([3]; at 1.2 µM): -41%
growth inhibition ([3]; at 3.7 µM): -52%
growth inhibition ([3]; at 11.0 µM): -58%
growth inhibition ([3]; at 33.0 µM): -29%
growth inhibition ([3]; at 100.0 µM): 99% (active)
growth inhibition [4, 17]: 24%
growth inhibition [4, 18]: 48%
growth inhibition ([4]; at 50.0 µM): 14.9%
growth inhibition ([5]; at 1.2 µM): -13%
growth inhibition ([5]; at 3.7 µM): -23%
growth inhibition ([5]; at 11.0 µM): -22%
growth inhibition ([5]; at 33.0 µM): 21%
growth inhibition ([5]; at 100.0 µM): 96% (active)

Reference: PubChem BioAssay (NCI)
